Compounds without any hit were thinned out: in the full panel of roughly 83,000, 20% have a hit.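 Results are percent growth after 48 hours of single-concentration exposure. 100 means growth as in untreated cells, lower positive values show inhibition; negative values down to -100 show cell death.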 Activity calls are given as the source filed them. How the source made its calls: active means growth percent below 10; inactive means the rest.
What was measured:
Assay in all cases: NCI-60 one-dose screen, 48 h (100 = growth as untreated, 0 = no growth, -100 = all killed)
Details in all cases: 10 µM unless noted
[1] = system: NCI-H23 lung
[2] = system: NCI-H226 lung
[3] = system: NCI-H322M lung
[4] = system: HOP-62 NSCLC
[5] = system: NCI-H460 lung
[6] = system: HOP-92 NSCLC
[7] = system: NCI-H522 lung
[8] = system: A549/ATCC NSCLC
[9] = system: 786-0 renal
[10] = system: COLO 205 colon
[11] = system: DU-145 prostate
[12] = system: K-562 leukemia
[13] = system: MALME-3M melanoma
[14] = system: MDA-MB-231 breast
[15] = system: RXF 393 renal
[16] = system: SF-268 CNS
[17] = system: SF-295 CNS
[18] = system: SF-539 CNS
[19] = system: UACC-257 melanoma
[20] = system: M14 melanoma

Measured: growth

CN(C)CCn1c2ccccc2c2nc3ccc([N+](=O)[O-])cc3nc21
active: [1] -9.77% | [2] -21.2% | [4] -19.3% | [5] 4.86% | [7] -25.2% | [8] -50% | [9] 1.77% | [10] 3.88% | [11] 7.7% | [12] 8.19% | [13] -14.4% | [14] 5.52% | [17] 0.988% | [18] -2.27% | [19] -13.2%
inactive: [3] 11.3% | [6] 28.9% | [15] 10.1% | [16] 24.7% | [20] 17.9%

COc1ccc(C(=O)/C=C/c2ccc(OCc3ccc(F)cc3)c(OC)c2)cc1OC
inactive: [1] 26.5% | [2] 46.3% | [4] 26.6% | [5] 14.8% | [8] 11.9% | [9] 37.4% | [10] 29.9% | [13] 61.4% | [14] 11.1% | [15] 18.7% | [16] 24.3% | [17] 15.6% | [19] 33.6% | [20] 38.1%
active: [3] 7.43% | [6] -14.8% | [7] 2.98% | [11] 1.63% | [12] 7.71% | [18] -38.6%

O=C(COc1ccc(NC(=O)Nc2ccc(Cl)cc2)cc1)N/N=C/c1ccccc1
active: [1] -94.5% | [2] -89.2% | [3] -40.4% | [4] -84.6% | [5] -79.3% | [6] -77.9% | [7] -83.5% | [8] -78.3% | [9] -82% | [10] -66.5% | [11] -23.9% | [12] -15.2% | [13] -90.8% | [14] -87.9% | [15] -85.2% | [16] -55.2% | [17] -96.6% | [18] -95.3% | [19] -36.6% | [20] -66.1%

Cc1cc2c(cc1Cl)C(=O)/C(=C/c1ccccc1)O2
inactive: [2] 14.6% | [3] 73.5% | [4] 21.8% | [5] 24.6% | [6] 44.4% | [10] 32.7% | [16] 64% | [17] 24.9% | [19] 36.1% | [20] 30.9%
active: [1] 0.835% | [7] -75% | [8] -59.7% | [9] -38.5% | [11] -94.3% | [12] 9.17% | [13] -46.8% | [14] -36.5% | [15] -33.9% | [18] -98.5%

CC(=O)Nc1cccc(-c2nc3cc(-c4ccc(O)cc4)ccc3n2C)c1
active: [13] -4.44% | [19] -3.29%
inactive: [1] 48.8% | [2] 49.8% | [3] 67.1% | [4] 54.3% | [5] 55.4% | [6] 93.7% | [7] 26.7% | [8] 35.2% | [9] 63.2% | [10] 56.5% | [11] 56.5% | [12] 35.4% | [14] 49.1% | [15] 81.3% | [16] 42.8% | [17] 26% | [18] 57.2% | [20] 24.5%

CN(C)CCOc1ccc(C(=O)C2[C@H](c3ccc(Cl)cc3)[C@@H](c3ccccc3)NC23C(=O)Nc2ccc(Br)cc23)cc1 (some centres undefined)
inactive: [2] 43.7% | [3] 53.7% | [4] 75.9% | [6] 23.5% | [11] 14.3% | [16] 41.8% | [18] 13% | [19] 53.8%
active: [1] -2.68% | [5] -78.1% | [7] -2.86% | [8] 4.59% | [9] -72.5% | [10] -69% | [12] -32.3% | [13] -50.2% | [14] -20.5% | [15] -0.638% | [17] -53.4% | [20] -71.5%

COc1ccccc1C(=O)NN1C(=O)/C(=C/C2=Cc3ccccc3OC2)SC1=S
inactive: [1] 106% | [2] 98.9% | [3] 99.4% | [4] 106% | [5] 120% | [6] 86.6% | [7] 97.9% | [8] 103% | [9] 104% | [10] 119% | [11] 112% | [12] 101% | [13] 99.3% | [14] 102% | [15] 114% | [16] 109% | [17] 109% | [18] 95.4% | [19] 108% | [20] 99.3%

COc1cc2c(c(OC)c1OC)C(=O)CC(c1cccc(NC(=O)[C@@H](N)CC(C)C)c1)O2 (some centres undefined)
inactive: [1] 102% | [2] 94.3% | [3] 111% | [4] 99% | [5] 106% | [6] 80.2% | [7] 90% | [8] 93.1% | [9] 96.4% | [10] 118% | [11] 100% | [12] 80.6% | [13] 95.5% | [14] 99.9% | [15] 101% | [16] 95.1% | [17] 101% | [18] 97.3% | [19] 94.1% | [20] 116%

Cn1cc(-c2nnc(N)nc2-c2c[nH]c3ccccc23)c2cccnc21
inactive: [1] 65.7% | [2] 71.1% | [3] 69.9% | [4] 48.1% | [5] 15.2% | [6] 87.1% | [7] 21.4% | [8] 46% | [9] 54.9% | [10] 25.9% | [11] 76.9% | [12] 15.7% | [13] 38.2% | [14] 48.5% | [15] 71.1% | [16] 65.9% | [17] 32% | [18] 49.3% | [19] 62.3% | [20] 20.8%

Cc1ccc2c(N)c(C(=O)Nc3ccc(-c4ccccc4)cc3)sc2n1
inactive: [1] 42.2% | [2] 45.1% | [3] 73.8% | [4] 63.5% | [5] 73% | [6] 27.1% | [7] 53.9% | [8] 81.5% | [9] 69.3% | [10] 90.9% | [11] 88.4% | [12] 36.9% | [13] 65.5% | [15] 30.5% | [16] 101% | [17] 45.6% | [18] 67.7% | [19] 61% | [20] 73.2%

N/N=C(\N)c1c(N)nc(=S)[nH]c1-c1ccc(Cl)cc1Cl
inactive: [1] 103% | [2] 106% | [3] 106% | [4] 92.5% | [5] 116% | [6] 76.2% | [7] 95.3% | [8] 104% | [9] 101% | [10] 120% | [11] 120% | [12] 105% | [13] 92.3% | [14] 94.9% | [15] 115% | [16] 108% | [17] 94.5% | [18] 94.6% | [19] 108% | [20] 107%

C=C1CC[C@@H]2[C@]3(C)COC(c4cn[nH]c4-c4ccccc4)O[C@@H]3CC[C@@]2(C)[C@@H]1C/C=C1/C(=O)OCC1O (some centres undefined)
active: [1] -27.2% | [2] -30.6% | [6] -12.4% | [7] 1.15% | [9] -72.8% | [10] -10.8% | [11] 5.39% | [12] -10.2% | [13] -81.2% | [15] -59.4% | [18] -74.8% | [20] -17.5%
inactive: [3] 83.7% | [4] 63.8% | [5] 18% | [8] 56.1% | [16] 36.5% | [17] 50.2% | [19] 13.5%

CN1CCc2c(sc3ncnc(N/N=C/c4ccc(Cl)cc4Cl)c23)C1
active: [2] -59.8% | [6] -47.2% | [7] -34.3% | [9] -93.9% | [10] -48% | [12] -21.5% | [13] -62.4% | [15] -41.8% | [18] -94.6% | [19] -12.3% | [20] -81.4%
inactive: [1] 12.2% | [3] 29.2% | [4] 27.1% | [5] 10.1% | [8] 31.4% | [11] 36.1% | [16] 35.8% | [17] 32.4%

COc1ccc2nc(Nc3cccc(NC(=O)c4ccc(CN5CCCN(C)CC5)c(C(F)(F)F)c4)c3)ccc2c1
active: [1] -71.9% | [2] -39.8% | [3] -86.4% | [4] -47.3% | [5] 8.75% | [6] -53.1% | [7] -50.7% | [8] -24.8% | [9] -73.4% | [10] -31.7% | [11] -54.2% | [12] -18.6% | [13] -58.3% | [15] -82.9% | [16] -9.02% | [17] -53.9% | [18] -56.2% | [19] -34% | [20] -49.4%

N#Cc1c(-c2ccccc2Cl)cc(-c2c[nH]c3ccccc23)[nH]c1=O
inactive: [1] 69.9% | [2] 64.3% | [3] 72.9% | [4] 67.2% | [5] 65.9% | [6] 44.9% | [7] 70.8% | [8] 77.5% | [9] 68.8% | [10] 114% | [11] 66% | [12] 20% | [13] 57.2% | [15] 48.7% | [16] 80% | [17] 75.8% | [18] 52.2% | [19] 82.3% | [20] 64.1%

N#Cc1c(-c2cccc3ccccc23)cc(-c2cccc(OCC(=O)O)c2)[nH]c1=O
inactive: [1] 97.7% | [2] 93.6% | [3] 96.1% | [4] 105% | [5] 101% | [6] 98.6% | [7] 97.9% | [8] 94.6% | [9] 101% | [10] 106% | [11] 105% | [12] 94.2% | [13] 87.3% | [15] 105% | [16] 96.6% | [17] 101% | [18] 95.5% | [19] 97.8% | [20] 93.6%
